Among all 5,500 compounds or so, about 2,000 (36%) were called active. Not shown: some 18% with an inconclusive outcome. Cut-off read from the data, not from the text of the source: active = normalized growth mostly below about 0.91 (no sharp cut-off); inconclusive = no clear call, values can overlap the other calls; inactive = mostly above about 0.92. The list shows a part of the results.
Assay: chemical genetic growth profiling, strain panel (AID 1159580);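 note: tested at 20 µM; growth read once vehicle control cultures reached saturation at 30 °C; 1 = growth at the plate median or of vehicle wells; lower values mean less growth of the strain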
Details: growth OD

Measured: normalized growth

CCCCCC1C(=O)CCC1CC(=O)OC (stereo unspecified)
inactive: S. cerevisiae deletion strains, locus YJR043C, strain POL32, active compounds read low 0.991 | S. cerevisiae deletion strains, locus YJR066W, strain TOR1, active compounds read low 0.982 | S. cerevisiae deletion strains, locus YJR075W, strain HOC1, active compounds read low 1.01 | S. cerevisiae deletion strains, locus YKL009W, strain mrt4, active compounds read low 0.914 | S. cerevisiae deletion strains, locus YKL068W, active compounds read low 0.952 | S. cerevisiae deletion strains, locus YKL085W, strain MDH1 (second series), active compounds read low 0.96 | S. cerevisiae deletion strains, locus YKL085W, strain MDH1, active compounds read low 0.96 | S. cerevisiae deletion strains, locus YKL160W, strain elf1, active compounds read low 0.988 | S. cerevisiae deletion strains, locus YKR001C, strain vps1, active compounds read low 0.951 | S. cerevisiae deletion strains, locus YKR026C, strain gcn3, active compounds read low 0.976 | S. cerevisiae deletion strains, locus YKR091W, strain srl3, active compounds read low 0.982 | S. cerevisiae deletion strains, locus YLL001W, strain dnm1, active compounds read low 0.983 | S. cerevisiae deletion strains, locus YLL026W, active compounds read low 0.981 | S. cerevisiae deletion strains, locus YLL041C, strain sdh2, active compounds read low 0.982 | S. cerevisiae deletion strains, locus YLR027C, strain aat2, active compounds read low 0.983 | S. cerevisiae deletion strains, locus YLR039C, strain RIC1, active compounds read low 1.03 | S. cerevisiae deletion strains, locus YLR058C, strain SHM2, active compounds read low 1 | S. cerevisiae deletion strains, locus YLR102C, strain apc9, active compounds read low 0.956 | S. cerevisiae deletion strains, locus YLR113W, strain HOG1, active compounds read low 0.942 | S. cerevisiae deletion strains, locus YLR221C, strain rsa3, active compounds read low 0.985 | S. cerevisiae deletion strains, locus YLR258W, strain gsy2, active compounds read low 0.981 | S. cerevisiae deletion strains, locus YLR262C, strain YPT6 (second series), active compounds read low 1.02 | S. cerevisiae deletion strains, locus YLR262C, strain YPT6, active compounds read low 1.05 | S. cerevisiae deletion strains, locus YLR268W, strain sec22, active compounds read low 0.956 | S. cerevisiae deletion strains, locus YLR320W, strain mms22, active compounds read low 0.97 | S. cerevisiae deletion strains, locus YLR330W, strain CHS5, active compounds read low 0.97 | S. cerevisiae deletion strains, locus YLR342W, strain FKS1 (second series), active compounds read low 1.08 | S. cerevisiae deletion strains, locus YLR342W, strain FKS1, active compounds read low 0.984 | S. cerevisiae deletion strains, locus YLR357W, strain rsc2, active compounds read low 0.947 | S. cerevisiae deletion strains, locus YLR370C, strain arc18, active compounds read low 0.978 | S. cerevisiae deletion strains, locus YLR371W, strain rom2, active compounds read low 0.958 | S. cerevisiae deletion strains, locus YLR384C, strain iki3, active compounds read low 0.961 | S. cerevisiae deletion strains, locus YLR418C, strain cdc73, active compounds read low 1.02 | S. cerevisiae deletion strains, locus YML016C, strain PPZ1, active compounds read low 0.975 | S. cerevisiae deletion strains, locus YML032C, strain rad52, active compounds read low 0.983 | S. cerevisiae deletion strains, locus YML120C, strain ndi1, active compounds read low 0.994 | S. cerevisiae deletion strains, locus YML124C, strain tub3, active compounds read low 0.941 | S. cerevisiae deletion strains, locus YMR058W, strain fet3, active compounds read low 0.992 | S. cerevisiae deletion strains, locus YMR078C, strain ctf18, active compounds read low 0.945 | S. cerevisiae deletion strains, locus YMR125W, strain sto1, active compounds read low 0.971 | S. cerevisiae deletion strains, locus YMR129W, active compounds read low 0.973 | S. cerevisiae deletion strains, locus YMR205C, strain PFK2, active compounds read low 0.969 | S. cerevisiae deletion strains, locus YMR223W, strain ubp8, active compounds read low 0.981 | S. cerevisiae deletion strains, locus YMR231W, strain pep5, active compounds read low 0.97 | S. cerevisiae deletion strains, locus YMR263W, strain SAP30, active compounds read low 1.02 | S. cerevisiae deletion strains, locus YMR307W, strain GAS1, active compounds read low 1.24 | S. cerevisiae deletion strains, locus YNL067W, strain RPL9B, active compounds read low 1.03 | S. cerevisiae deletion strains, locus YNL071W, strain lat1, active compounds read low 0.988 | S. cerevisiae deletion strains, locus YNL153C, strain GIM3, active compounds read low 1.02 | S. cerevisiae deletion strains, locus YNL183C, strain NPR1, active compounds read low 0.928 | S. cerevisiae deletion strains, locus YNL209W, strain ssb2, active compounds read low 0.983 | S. cerevisiae deletion strains, locus YNL233W, strain BNI4, active compounds read low 1.04 | S. cerevisiae deletion strains, locus YNL248C, strain rpa49, active compounds read low 0.967 | S. cerevisiae deletion strains, locus YNL250W, strain rad50, active compounds read low 0.945 | S. cerevisiae deletion strains, locus YNL271C, strain bni1, active compounds read low 0.937 | S. cerevisiae deletion strains, locus YNL298W, strain CLA4, active compounds read low 0.966 | S. cerevisiae deletion strains, locus YNL307C, strain MCK1, active compounds read low 0.97 | S. cerevisiae deletion strains, locus YNL322C, strain KRE1 (second series), active compounds read low 0.981 | S. cerevisiae deletion strains, locus YNL322C, strain KRE1, active compounds read low 0.988 | S. cerevisiae deletion strains, locus YNR049C, strain mso1, active compounds read low 0.987 | S. cerevisiae deletion strains, locus YNR052C, strain pop2, active compounds read low 0.978 | S. cerevisiae deletion strains, locus YOL012C, strain htz1 1.15 | S. cerevisiae deletion strains, locus YOL147C, strain pex11, active compounds read low 0.965 | S. cerevisiae deletion strains, locus YOR001W, strain rrp6, active compounds read low 0.977 | S. cerevisiae deletion strains, locus YOR061W, strain CKA2, active compounds read low 0.99 | S. cerevisiae deletion strains, locus YOR069W, strain VPS5, active compounds read low 0.978 | S. cerevisiae deletion strains, locus YOR070C, strain gyp1, active compounds read low 0.972 | S. cerevisiae deletion strains, locus YOR080W, strain dia2, active compounds read low 0.974 | S. cerevisiae deletion strains, locus YOR083W, strain WHI5, active compounds read low 0.986 | S. cerevisiae deletion strains, locus YOR106W, strain vam3, active compounds read low 1.03 | S. cerevisiae deletion strains, locus YOR136W, strain idh2, active compounds read low 0.973 | S. cerevisiae deletion strains, locus YOR144C, strain elg1, active compounds read low 0.963 | S. cerevisiae deletion strains, locus YOR184W, strain ser1, active compounds read low 0.921 | S. cerevisiae deletion strains, locus YOR231W, strain MKK1, active compounds read low 0.977 | S. cerevisiae deletion strains, locus YOR265W, strain rbl2, active compounds read low 0.981 | S. cerevisiae deletion strains, locus YOR270C, strain vph1, active compounds read low 0.997 | S. cerevisiae deletion strains, locus YOR290C, strain snf2, active compounds read low 1 | S. cerevisiae deletion strains, locus YOR316C, strain cot1, active compounds read low 0.952 | S. cerevisiae deletion strains, locus YPL051W, strain arl3, active compounds read low 0.991 | S. cerevisiae deletion strains, locus YPL055C, strain LGE1, active compounds read low 1 | S. cerevisiae deletion strains, locus YPL078C, strain atp4, active compounds read low 0.975 | S. cerevisiae deletion strains, locus YPL106C, strain sse1, active compounds read low 0.999 | S. cerevisiae deletion strains, locus YPL240C, strain hsp82, active compounds read low 0.969 | S. cerevisiae deletion strains, locus YPL241C, strain CIN2, active compounds read low 0.977 | S. cerevisiae deletion strains, locus YPL256C, strain CLN2, active compounds read low 0.97 | S. cerevisiae deletion strains, locus YPR119W, strain clb2, active compounds read low 0.939 | S. cerevisiae deletion strains, locus YPR141C, strain kar3, active compounds read low 0.944 | S. cerevisiae deletion strains, locus YPR163C, strain tif3, active compounds read low 0.963 | S. cerevisiae deletion strains, locus YPR167C, strain met16, active compounds read low 0.959 | S. cerevisiae deletion strains, strain wtn01, active compounds read low 0.962 | S. cerevisiae strains, strain wild type, active compounds read low 1
